Source: PubChem (several laboratories)
Shown are actives, neighbours in structure and some others; about 3.1% of the full set was active somewhere.
KKLEB cytotox: cytotoxicity in KKLEB CF airway cells, primary screen, cytotoxicity control for CF NF-kB inhibitor project, cell-based, uHTS, fluorescence assay plates | KKLEB CF airway cells viability, ATPlite luminescence, overnight; stronger effect = lower value; cells stimulated with P. aeruginosa culture filtrate | AID 602141, 2011 | activity change (cytotoxicity), % at 5 µM | actives 0.36% (n = 360,000);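 active = corrected activity change at or below -50% at 5 µM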
MITF TRPM1 inh: inhibitors of MITF-dependent TRPM1 promoter reporter, primary screen, cell-based, SK-MEL-5, single point, luciferase; actives 0.83% (n = 330,000); SK-MEL-5 TRPM1 promoter luciferase, 24 h; inhibition, % at 12.5 µM;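 active = mean inhibition across replicates of 60% or more, whatever share of single replicates reaches that level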
Peg3 promoter: Peg3 promoter-driven luciferase inhibitors, primary screen, cell-based, HeLa, luciferase luminescence; HeLa PEG-Prom luciferase reporter, overnight; AID 588405, 2011; actives 1.7% (n = 360,000); inhibition, % at 20 µM;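 active = inhibition of at least 50% at 20 µM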
ABHD5-PLIN5 inh: ABHD5-PLIN5 interaction inhibitors, primary screen, cell lysate, split luciferase complementation, luminescence. Perilipin-5 (Homo sapiens) + 1-acylglycerol-3-phosphate O-acyltransferase ABHD5 (Homo …. Split G. princeps luciferase complementation, 4 h. inhibition, % at 4 µM. actives 0.78% (n = 360,000). AID 602281, 2012;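 active = inhibition above the mean inhibition across every tested compound plus 3 SD, cut at about 22% in these data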;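 note: 0% = DMSO only wells and the 100% control is not disclosed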
Target sequence (Q00G26 whole entry, looked up): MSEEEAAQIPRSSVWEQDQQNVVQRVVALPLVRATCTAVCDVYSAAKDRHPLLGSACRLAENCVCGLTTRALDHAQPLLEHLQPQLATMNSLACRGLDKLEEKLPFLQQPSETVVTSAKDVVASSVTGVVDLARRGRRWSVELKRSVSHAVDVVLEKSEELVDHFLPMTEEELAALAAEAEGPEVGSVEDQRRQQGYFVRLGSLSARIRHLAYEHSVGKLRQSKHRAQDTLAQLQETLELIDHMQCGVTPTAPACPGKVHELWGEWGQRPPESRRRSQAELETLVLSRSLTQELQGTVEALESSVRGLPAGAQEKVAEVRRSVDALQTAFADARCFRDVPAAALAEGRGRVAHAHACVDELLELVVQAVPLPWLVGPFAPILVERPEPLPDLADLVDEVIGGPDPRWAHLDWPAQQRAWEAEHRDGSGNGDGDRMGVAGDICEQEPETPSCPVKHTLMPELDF
Target sequence (Q8WTS1 whole entry, looked up): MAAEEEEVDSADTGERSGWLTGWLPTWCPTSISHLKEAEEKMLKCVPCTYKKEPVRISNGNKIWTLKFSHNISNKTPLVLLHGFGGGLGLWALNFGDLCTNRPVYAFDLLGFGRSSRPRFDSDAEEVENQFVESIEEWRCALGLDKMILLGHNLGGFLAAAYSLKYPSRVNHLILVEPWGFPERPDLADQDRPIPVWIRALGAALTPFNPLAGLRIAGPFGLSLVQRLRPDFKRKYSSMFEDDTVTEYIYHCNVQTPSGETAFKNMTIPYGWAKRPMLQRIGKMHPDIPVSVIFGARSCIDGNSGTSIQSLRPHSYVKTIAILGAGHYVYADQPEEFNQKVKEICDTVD
HIF-2a block: HIF-2a reporter inhibitors, primary screen, luminescence, 786-0 RCC cells; 786-0 RCC cells HIF-2a reporter, luciferase luminescence, overnight; inhibition, % at 18.8 µM; actives 0.72% (n = 360,000); AID 624352, 2012;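 active = inhibition of the luminescence signal of 40% or more relative to plate controls, in a single-dose primary screen at 18.75 µM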
CF NFkB block: inhibitors of PAF-induced NF-kB signaling, primary screen, cell-based, GFP fluorescence, uHTS. actives 0.86% (n = 360,000). inhibition, % at 5 µM. KKLEB NF-kB-GFP reporter, GFP fluorescence overnight;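 active = at least 50% inhibition at 5 µM, scaled per plate between neutral and stimulator controls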;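 note: PAF is a Pseudomonas aeruginosa culture filtrate used as stimulus; plate controls were PAF-stimulated DMSO wells for no effect and unstimulated DMSO wells for full effect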
Mdm2-MdmX confirm: retested Mdm2-MdmX interaction blockers, confirmation, cell-based, luminescence, single concentration, set 2; shares compounds with HIF-2a block; SaOS-2 split-luciferase Mdm2/MdmX complementation; inhibition, % at 8 µM; actives 99% (n = 740); AID 504601, 2011;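 active = mean inhibition of the luminescence signal across two replicates at or above 26 percent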
HIF-2a inh conf: HIF-2a reporter inhibitor retest, confirmation, luminescence, 786-0 RCC cells | shares compounds with HIF-2a block | HIF-2a luciferase reporter luminescence, overnight | inhibition, % at 18.8 µM | actives 56% (n = 1,800) | AID 651580, 2012;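 active = mean inhibition across four replicates of at least 40 percent at the single tested concentration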
HIF-1a counter: HIF-1a luciferase reporter signal reduction – MiaPaCa-2 cells, single concentration, counter-screen for HIF-2a inhibitor project, confirmation | shares compounds with HIF-2a block | MiaPaCa-2 HIF-1a luciferase reporter, desferoxamine, overnight | AID 651589, 2012 | actives 72% (n = 1,800) | inhibition, % at 18.8 µM;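 active = mean inhibition of the reporter signal across four replicates at the single tested dose of 50% or more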
Starred values were filed as active, the others as inactive; · = no result given.

SMILES | KKLEB cytotox | MITF TRPM1 inh | Peg3 promoter | ABHD5-PLIN5 inh | HIF-2a block | CF NFkB block | HIF-2a inh conf | HIF-1a counter | others
O=C(Nc1ccc(S(=O)(=O)N2CCOCC2)cc1)c1ccc([N+](=O)[O-])o1 | -4 | 47 | 101* | -1 | 67* | 78* | 36 | 78*
C#CC(=O)N(c1cccc(OC)c1)C(C(=O)NC1CCCC1)c1cccs1 (stereo not given) | -97* | 107* | 106* | 23* | 93* | 94* | 99* | 104* | Mdm2-MdmX confirm=103*
CC(=O)N1NC(=Nc2ccccc2)SC1(C)C | 8 | 8 | 5 | 3 | 18 | 6 | · | ·
CCc1cccc2c(-c3csc(=NC)n3C)c[nH]c12 | 10 | 14 | -39 | -6 | -14 | 8 | · | ·
C[C@@H]1CN([C@H](C)CO)C(=O)CCCn2cc(nn2)CO[C@H]1CN(C)C(=O)Nc1ccc2c(c1)OCO2 | 0 | · | -7 | -1 | -3 | -5 | · | ·
O=C(Nc1ccc(N2CCN(C(=O)c3cccs3)CC2)cc1)c1ccc([N+](=O)[O-])o1 | -56* | 98* | 107* | 5 | 98* | 107* | 99* | 104*
CCCCCCSc1ccc(-c2nc3cnccn3c2NC2CCCCC2)cc1 | · | · | · | -3 | -1 | · | · | ·
CC1CC(C)C(=NNC(N)=O)C(C(O)CC2CCC(=O)NC2=O)C1 (stereo not given) | -6 | 13 | 37 | -1 | 49* | 54* | 19 | 41
CC(=O)NC(Cc1ccccc1F)C(=O)NC1CCN(C(=O)NCc2ccccc2)CC1 (stereo not given) | -7 | -4 | -7 | 1 | 0 | -4 | · | ·
COc1cc(/C=C/C(=O)NCCn2c(C)cc3ccccc32)cc(OC)c1OC | -7 | · | -14 | 4 | -3 | -16 | · | ·
CCOC(=O)c1cnn(-c2ccc([N+](=O)[O-])cc2)c1N | 0 | -24 | -57 | -1 | -39 | 3 | · | ·
CCn1c2ccccc2c2cc(NC(=O)CSc3nccc(=O)[nH]3)ccc21 | 2 | -5 | -2 | 18 | 17 | -7 | · | ·
COc1ccc(/C=C2/SC(=S)N(CCCC(=O)Nc3ccc(O)cc3)C2=O)cc1 | 2 | 21 | -121 | 2 | 31 | -17 | · | · | Mdm2-MdmX confirm=102*
O=C1c2ccccc2-c2onc3ccc(Oc4ccccc4)c1c23 | -83* | 97* | 104* | 7 | -6 | 85* | · | · | Mdm2-MdmX confirm=103*
CSCCC(NC(=O)c1ccc(Cl)cc1Cl)C(=O)N1CCCCCCC1 (stereo not given) | 2 | -2 | 28 | 10 | 5 | -15 | · | ·
CCC(C)(C)NC(=O)C(c1ccc(C)cc1)N(CCN1CCOCC1)C(=O)CNC(=O)c1cccs1 (stereo not given) | 14 | -4 | 4 | -2 | 7 | -6 | · | ·
CC(=O)c1ccc(Nc2cc(C)nc3c(C)cc(C)cc23)cc1 | -15 | 54 | 103* | 4 | 59* | -10 | 18 | 85*
CCOC(=O)CNC(=O)CSc1nnc(NC(=O)c2ccc(C)cc2)s1 | -18 | 42 | 36 | 4 | 45* | 7 | 65* | -12
CCN(CC)C(=O)C(c1ccccc1)S(=O)(=O)N1CCOCC1 (stereo not given) | -14 | · | 0 | 18 | -3 | 30 | · | ·
COc1ccc(-c2cn3nc(C)c(C)nc3n2)cc1OC | 4 | -91 | -205 | -2 | -218 | -3 | · | ·
O=C(c1cccs1)N1CCN=C1SCc1ccc(F)cc1 | 1 | -14 | -2 | -5 | 52* | -8 | -32 | 18
c1ccc(NC2=NCCN2CCCC2CCCC2)cc1 | 11 | -12 | -16 | 2 | 1 | -5 | · | ·
CCN(CC)S(=O)(=O)c1cc([N+](=O)[O-])ccc1NNC(=O)Nc1ccc(Cl)c(Cl)c1 | -32 | 38 | 49 | -8 | 14 | 48 | · | · | Mdm2-MdmX confirm=94*
CC(C)[C@H]1CN=C2N(C[C@H](C)NC(=O)CCC3CCCCC3)[C@H](Cc3ccc(O)cc3)CN21 | -28 | -10 | -9 | 7 | -12 | -9 | · | ·
Cc1ccc2c(CN3CCCCC3CCO)cc(=O)oc2c1 (stereo not given) | -4 | 19 | 4 | 0 | 6 | -3 | · | ·
SMILES | KKLEB cytotox | MITF TRPM1 inh | Peg3 promoter | ABHD5-PLIN5 inh | HIF-2a block | CF NFkB block | HIF-2a inh conf | HIF-1a counter | others
CCOc1ccc(NS(=O)(=O)c2cccc(C(=O)N(C)Cc3ccco3)c2)cc1 | 4 | 1 | 21 | 7 | 8 | 13 | · | ·
Cc1cc2cc(C(c3nnnn3C(C)(C)C)N(Cc3ccco3)CC3CCCO3)c(=O)[nH]c2cc1C (stereo not given) | -8 | 4 | 12 | 8 | 5 | 2 | · | ·
O=C(O)CC12C[C@H]3C[C@@H](C1)CC(n1ncc(N4CCN(c5ccccc5)CC4)c(Cl)c1=O)(C3)C2 | 1 | 3 | -1 | 1 | 12 | -12 | · | ·
C#CCN(C[C@H]1[C@H](OC(=O)NCC2CCCCC2)[C@H](OC(=O)NCC2CCCCC2)C[C@@H](C(=O)OC)[C@H]1C(=O)OC)S(=O)(=O)c1ccc(C)cc1 | -1 | · | 17 | -1 | -5 | -2 | · | ·
Cc1ccc2nc(/C(C#N)=C/c3ccc(-c4ccccc4C(=O)O)o3)[nH]c2c1 | -9 | 9 | 4 | -3 | 6 | 12 | · | ·
COc1ccc(-c2cc3c(=O)n(CC(=O)NCCCN4CCC(N5CCCCC5)CC4)nc(C)n3n2)cc1 | 18 | 72* | 6 | 9 | 1 | -10 | · | · | Mdm2-MdmX confirm=73*
N#Cc1c(N)n(C2CCCCC2)c2nc3ccccc3nc12 | -21 | 11 | 39 | -13 | 42* | 17 | 16 | 77*
COc1ccc(C2C(O)C(c3c[nH]c4ccccc34)=NN2C(=O)CCl)cc1 (stereo not given) | -89* | 98* | 117* | 6 | 93* | 98* | 88* | 106*
CCn1c(=O)oc2cc(NC(=O)CCl)ccc21 | 17 | 37 | 47 | 6 | 40* | -62 | 18 | 84*
Cc1cccc(C(=O)Nc2ccc(C(=O)/C=C/c3ccncc3)cc2)c1 | 5 | 55 | 102* | 91* | 88* | 24 | -77 | 105*
CCCn1c(N)c(C(=O)CSc2nc3ccccc3c(=O)n2Cc2ccccc2)c(=O)[nH]c1=O | -1 | 3 | 30 | -3 | 22 | -7 | · | ·
O=C(NC12CC3CC(CC(C3)C1)C2)c1ccc([N+](=O)[O-])o1 | -78* | 63* | 84* | 3 | 65* | 94* | 11 | 96*
CCOC(=O)C1CCC(CN(Cc2ccccc2C)S(=O)(=O)c2ccc([N+](=O)[O-])cc2)CC1 (stereo not given) | 14 | 13 | 7 | -3 | 23 | -9 | · | ·
COc1cccc2c1C(CO)N1C(C#N)C3CC(C(=O)O)C(C1C2)N3C (stereo not given) | -52* | 67* | 108* | 3 | 42* | 96* | 8 | 106* | Mdm2-MdmX confirm=103*
O=C(c1ccccc1)N1CCSc2sccc2C1=O | -12 | 50 | 27 | 1 | 65* | 22 | 71* | -16
